# High-throughput results: PubChem BioAssay, National Center for Advancing Translational Sciences (NCATS)
# Only a selection was taken, and hits are over-represented in it overall.
# Shiga inhibitor: A qHTS for Small Molecule Inhibitors of Shiga Toxin | 290,000 tested, 9.2% active | inhibition, % at 38.7 µM | Vero cells, Shiga toxin protein synthesis inhibition reporter; in the data active means inhibition mostly above about 28%, no sharp cut-off; inactive means mostly below about 43%; further: 0% is about no effect
# AmpC no deterg: qHTS Inhibitors of AmpC Beta-Lactamase (assay without detergent); 330,000 tested, 0.52% active; AmpC nitrocefin hydrolysis, absorbance 480 nm, 0.0001% Triton; Potency, µM (top dose mostly 57.1 µM), for inactives: at the highest dose activity change, negative = inhibition, usual class: inhibitors; P00811; AID 485341, 2010;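 further: potency means the concentration at half of the fitted maximal effect; plate controls were no compound for no effect and no enzyme for full effect; nearly all actives have a fitted effect of over 20% in size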
# Target sequence (P00811 whole entry, looked up): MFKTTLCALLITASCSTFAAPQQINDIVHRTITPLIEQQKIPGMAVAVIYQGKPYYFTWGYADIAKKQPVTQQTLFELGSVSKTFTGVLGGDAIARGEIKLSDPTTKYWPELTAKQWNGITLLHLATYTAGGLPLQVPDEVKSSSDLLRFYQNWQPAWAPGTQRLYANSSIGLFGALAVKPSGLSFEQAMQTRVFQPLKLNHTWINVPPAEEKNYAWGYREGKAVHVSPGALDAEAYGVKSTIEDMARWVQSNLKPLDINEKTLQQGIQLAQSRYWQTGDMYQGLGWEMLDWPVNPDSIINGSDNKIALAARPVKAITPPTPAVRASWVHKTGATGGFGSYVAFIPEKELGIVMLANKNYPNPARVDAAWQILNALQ
#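 AmpC (5.3 nM in the dispensed reagent) in 20 mM phosphate pH 7.0 with 0.01% (detergent screen) or 0.0001% Triton X-100 was preincubated with compounds for 15 min at room temperature. Nitrocefin was then added from an 800 uM solution, and hydrolysis was followed at 480 nm.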
# AmpC inh detg: qHTS Inhibitors of AmpC Beta-Lactamase (assay with detergent); AmpC hydrolysis of nitrocefin, absorbance 480 nm, 0.01% Triton; Potency, µM (series often up to 114 µM), inactives show at the highest dose activity change, negative = inhibition, hits mostly inhibitors; 370,000 tested, 0.041% active; AID 485294, 2010;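 further: potency means the concentration at half of the fitted maximal effect; 0% = no-compound wells and -100% = no-enzyme wells; nearly all actives have a fitted effect of over 25% in size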
#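 AmpC (5.3 nM in the dispensed reagent) in 20 mM phosphate pH 7.0 with 0.01% (detergent screen) or 0.0001% Triton X-100 was preincubated with compounds for 15 min at room temperature. Nitrocefin was then added from an 800 uM solution, and hydrolysis was followed at 480 nm.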
# NS1 inh: qHTS Assay for Inhibitors of Influenza NS1 Protein Function; Potency, µM (top dose mostly 46.1 µM), for inactives: at the highest dose activity, positive = more growth; 270,000 tested, 0.4% active; AID 2326, 2010; calls by dose curve; further: potency means the concentration at half of the fitted maximal effect; actives are rising curves; nearly all actives have a fitted effect of over 50% in size
#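 S. cerevisiae expressing influenza A NS1, grown in glucose, washed, then diluted 1:100 into pH 6.0 -URA galactose medium with 23 nl compound. Growth recovery read as OD600; NS1-free strain serves as control.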
# CHX counter: Cycloheximide Counterscreen for Small Molecule Inhibitors of Shiga Toxin; cell reporter, cycloheximide protein synthesis inhibition counterscreen; max response, %; 300,000 tested, 12% active; in the data active means max response mostly above about 13%, no sharp cut-off; inactive means mostly below about 14%; further: read at 38.3 µM for the half of the compounds with a filed dose; 0% is about no effect
# An asterisk follows results filed as active; ? = inconclusive; / = no result given; + = active, no number; ! = repeats disagree; [ ] = dose if it differs, or a comment. Unless noted, the call rests on the fitted dose curve; in most records, active means well fitted curve in the direction sought with a large enough effect; inconclusive means small, poorly fitted or top-dose-only effect, or another doubt; inactive means no such curve, though single readings can be large; an effect the other way counts as inactive or inconclusive.
SMILES,Shiga inhibitor,AmpC no deterg,AmpC inh detg,NS1 inh,CHX counter
COc1cccc(CN(C(=O)c2oc3ccccc3c2C)C2CCS(=O)(=O)C2)c1 (stereo unspecified),/,/,17.4%,/,/
CC(NC(=O)C1CCN(S(=O)(=O)c2ccc3c(c2)oc(=O)n3C)CC1)c1ccccc1 (stereo unspecified),/,/,1.0%,/,/
C/C(=N\Nc1ccccn1)c1ccc(S(=O)(=O)NCc2ccco2)cc1,81.2*,-42.8%,?,-20.5%,43.6*
COc1ccc(NC(=O)/C=C/c2cc(OC)c(OC)c(OC)c2)cn1,14.5,-9.4%,0.9%,-5.5%,7.7
Cc1ccc(-c2nn(-c3ccccc3)cc2C(=O)Nc2ccc(C(=O)O)cc2)cc1,47.8*,-17.5%,-11.3%,/,21.1*
O=C(Nc1cc(Cl)ccc1N1CCOCC1)c1ccc2c(c1)OCCO2,3.8,33.8%,5.8%,3.6%,0.7
COc1cc(C(=O)O/N=C(\N)c2ccccn2)cc(OC)c1OC,65.8*,-2.4%,1.2%,-3.9%,33.8*
O=C(C1CC(=O)N(C2CCCCC2)C1)N1CCN(c2cccc(C(F)(F)F)c2)CC1 (stereo unspecified),-3.0,-6.8%,-4.9%,12.3%,-2.7
CCOc1ccc2nc(SC3CC(=O)N(c4cccc(OC)c4)C3=O)sc2c1 (stereo unspecified),-13.6,8.91µM*,-14.1%,-30.6%,-2.0
CN(C)CCN(C(=O)c1ccc(S(=O)(=O)N(C)c2ccccc2)cc1)c1nc2ccc(Cl)cc2s1,64.3*,7.3%,3.7%,12.1%,33.5*
COc1ccc(S(=O)(=O)N(n2c(C)nnc2-n2nc(C)cc2C)S(=O)(=O)c2ccc(OC)cc2)cc1,20.3,-17.0%,2.5%,1.4%,21.2*
COc1ccccc1CCNC(=O)Cc1c(C)c2c(O)cc(C)cc2oc1=O,/,/,12.3%,/,/
Cc1ccc(S(=O)(=O)Nc2ccc3nc(N)sc3c2)cc1,-3.8,-49.2%,-1.9%,-3.2%,-2.3
Cc1nn(CCCC(=O)Nc2cc(C(F)(F)F)ccc2Cl)c(=O)c2c1sc1ccccc12,/,/,23.7%,/,/
CCCc1nnc(NC(=S)Nc2ccccc2)s1,41.7*,-26.1%,-13.4%,/,27.4*
Cc1c(C(=O)NC(=S)Nc2ccc(N3CCOCC3)cc2)cccc1[N+](=O)[O-],43.2*,-21.8%,5.5%,/,9.8*
Cc1cc(C)n(C(=O)CNC(=O)c2ccc(C(C)(C)C)cc2)n1,24.4,-1.1%,-5.9%,2.3%,34.2*
CC1(C)CC1C(=O)Nc1ccc([N+](=O)[O-])cc1Br (stereo unspecified),-8.1,-25.3%,-11.4%,-15.0%,7.7
COc1cccc(C2=CC(c3ccccc3F)n3ncc(C(=O)Nc4ccc(C)cc4)c3N2)c1 (stereo unspecified),/,/,-3.0%,/,/
Cc1cc(/C=c2\sc3nc4ccccc4n3c2=O)c(C)n1-c1ccc(C(=O)O)cc1,5.8,-26.2%,0.7%,-2.0%,9.4
COc1ccc(NC(=O)OCC(C)C)cc1OC,50.4*,-26.8%,?,-66.0%,21.5*
COc1ccc(-c2cc(C(=O)N3CCCC3)no2)cc1,73.7*,14.1%,3.7%,-25.2%,25.0*
N#C/C(=C/c1ccc(N2CCCC2)c([N+](=O)[O-])c1)c1nc2ccccc2[nH]1,65.1*,-35.0%,-4.6%,1.6%,41.6*
Cc1cc(C)c(C)c(N=Nc2nc3ccccc3n2C)c1C,91.9*,-7.5%,-9.2%,-22.0%,62.5*
CCOc1ccc(/C=C2\SC(=O)N(c3ccc(O)cc3)C2=O)cc1OC,12.6,-5.9%,2.1%,0.0%,20.0*
SMILES,Shiga inhibitor,AmpC no deterg,AmpC inh detg,NS1 inh,CHX counter
Cc1ccc(CNc2ccc([N+](=O)[O-])cc2C(N)=O)cc1,/,-7.8%,-7.2%,/,/
CCOC(=O)c1ccc(CNCc2ccc(Br)cc2)cc1,-6.4,-13.1%,-13.4%,-8.3%,-2.0
Cc1ccc(C(=O)Nc2ccc3c(c2)C(=O)NC3=O)cc1,10.9,-26.3%,?,-17.3%,13.9*
Cn1c(=O)c2c(nc(SCCN3CCOCC3)n2C)n(C)c1=O,-10.8,5.0%,-21.6%,1.6%,-3.5
O=C(CCc1nc2ccccc2c(=O)[nH]1)NNC(=O)COc1ccc(Br)cc1,/,-13.4%,-11.2%,/,/
O=C(CSc1nnc(-c2ccncc2)o1)c1ccc2c(c1)OCCO2,-7.4,-11.6%,2.4%,1.3%,2.9
C#CCn1c(S(=O)(=O)Cc2ccccc2Cl)nc(-c2ccccc2)c1-c1ccccc1,-4.6,4.47µM*,2.1%,-1.8%,5.7
O=C(NC(=S)Nc1ccccn1)c1cncc(Br)c1,25.1,-11.4%,?,7.2%,41.3*
O=C(N/N=C/c1ccco1)c1cc(-c2ccc(Cl)cc2)n[nH]1,10.5,-39.6%,3.3%,-11.5%,-2.7
